Calls of active or inactive are those of the source.
Assays:
[1] = E. coli DRC41 culture turbidity changes, primary screen, E. coli filamentation inducer project, strain DRC41, OD650, 48 h (AID 1152);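 note: E. coli MC1000 strain DRC41 lacking acrAB efflux pump and sulA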; conditions: E. coli DRC41 (acrAB sulA), higher = more signal, called active from +8 up or from −8 down
[2] = small-molecule binders of probe aLefty1, primary screen, biochemical, small-molecule microarray, 635/667 nm fluorescence (AID 1153); conditions: higher = more signal;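 note: score merges spot fluorescence with signal-to-noise ratio from the scanned slide images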
[3] = PSAC antagonists in infected red cells, primary screen, cell-based, P. falciparum Indochina, OD700, 1 h (AID 1154); conditions: P. falciparum Indochina infected RBC osmotic lysis, higher = more signal, called active from +8 up or from −8 down
[4] = PSAC antagonists in infected red cells, primary screen, cell-based, P. falciparum Indochina, OD700, 2 h (AID 1155);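 note: lysis reports solute entry through the parasite surface anion channel PSAC; channel blockers reduce lysis of infected cells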; conditions: P. falciparum Indochina infected erythrocytes, osmotic lysis OD700; higher = more signal, called active from +8 up or from −8 down
[5] = osmotic lysis modulators in infected erythrocytes, primary screen, PSAC antagonist project, cell-based, P. falciparum Indochina, OD700, 3 h (AID 1156); conditions: higher = more signal, called active from +8 up or from −8 down
[6] = PSAC antagonists in infected red cells, primary screen, cell-based, P. falciparum Indochina, OD700, 18 h (AID 1157); conditions: P. falciparum Indochina infected erythrocytes, osmotic lysis OD700, 18 h; higher = more signal, called active from +8 up or from −8 down
[7] = modulators of S6 phosphorylation in cells, primary screen, cell-based, A549, cytoblot, luminescence, serum-stimulated (AID 1158); conditions: A549 phospho-S6 cytoblot, 5 h, higher = more signal;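 note: serum-stimulated A549 lung adenocarcinoma cells; signal is phosphorylated S6 detected by cytoblot immunostaining with HRP secondary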
[8] = target: NADPH oxidase 2 (Homo sapiens) (UniProt P04839); test: NOX2-dependent H2O2 signal modulators, primary screen, NOX inhibitor project, cell-based, HEK293-NOX2, PMA-stimulated, Amplex Red fluorescence (AID 1159); conditions: 45 min, higher = more signal, called active from +8 up or from −8 down; note: test concentration not given here
[9] = target: NADPH oxidase 4 (Homo sapiens) (UniProt Q9NPH5); test: NOX4-dependent H2O2 signal modulators, primary screen, NOX inhibitor project, cell-based, HEK293-NOX4, tetracycline-induced, Amplex Red fluorescence (AID 1160); conditions: 45 min, higher = more signal, called active from +8 up or from −8 down
[10] = target: NADPH oxidase 5 (Homo sapiens) (UniProt Q96PH1); test: NOX5-dependent H2O2 signal modulators, primary screen, NOX inhibitor project, cell-based, HEK293-NOX5, Amplex Red fluorescence (AID 1161); conditions: HEK293-NOX5, ionomycin, 45 min, higher = more signal
NADPH oxidase 5 (Homo sapiens), sequence (Q96PH1 whole entry, looked up): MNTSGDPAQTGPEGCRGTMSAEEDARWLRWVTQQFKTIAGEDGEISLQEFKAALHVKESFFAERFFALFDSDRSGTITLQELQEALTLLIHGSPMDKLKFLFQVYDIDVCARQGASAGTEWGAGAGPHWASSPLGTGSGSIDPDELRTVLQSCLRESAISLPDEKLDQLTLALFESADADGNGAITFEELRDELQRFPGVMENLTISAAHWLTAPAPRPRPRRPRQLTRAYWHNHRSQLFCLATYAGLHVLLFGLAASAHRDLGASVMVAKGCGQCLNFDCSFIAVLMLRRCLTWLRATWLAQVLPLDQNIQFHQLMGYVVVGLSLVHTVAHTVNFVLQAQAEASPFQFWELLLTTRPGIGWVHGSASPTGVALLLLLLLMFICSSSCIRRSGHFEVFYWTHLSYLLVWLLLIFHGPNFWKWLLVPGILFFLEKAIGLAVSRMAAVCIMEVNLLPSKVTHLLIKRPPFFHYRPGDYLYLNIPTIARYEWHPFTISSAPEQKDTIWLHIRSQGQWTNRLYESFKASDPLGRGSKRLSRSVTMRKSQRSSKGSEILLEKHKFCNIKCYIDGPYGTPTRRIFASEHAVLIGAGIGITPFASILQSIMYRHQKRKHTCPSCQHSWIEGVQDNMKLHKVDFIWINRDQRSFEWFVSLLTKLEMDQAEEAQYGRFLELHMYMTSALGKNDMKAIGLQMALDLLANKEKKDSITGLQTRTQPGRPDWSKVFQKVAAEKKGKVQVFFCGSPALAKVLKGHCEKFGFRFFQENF

NADPH oxidase 2 (Homo sapiens), sequence (P04839 whole entry, looked up): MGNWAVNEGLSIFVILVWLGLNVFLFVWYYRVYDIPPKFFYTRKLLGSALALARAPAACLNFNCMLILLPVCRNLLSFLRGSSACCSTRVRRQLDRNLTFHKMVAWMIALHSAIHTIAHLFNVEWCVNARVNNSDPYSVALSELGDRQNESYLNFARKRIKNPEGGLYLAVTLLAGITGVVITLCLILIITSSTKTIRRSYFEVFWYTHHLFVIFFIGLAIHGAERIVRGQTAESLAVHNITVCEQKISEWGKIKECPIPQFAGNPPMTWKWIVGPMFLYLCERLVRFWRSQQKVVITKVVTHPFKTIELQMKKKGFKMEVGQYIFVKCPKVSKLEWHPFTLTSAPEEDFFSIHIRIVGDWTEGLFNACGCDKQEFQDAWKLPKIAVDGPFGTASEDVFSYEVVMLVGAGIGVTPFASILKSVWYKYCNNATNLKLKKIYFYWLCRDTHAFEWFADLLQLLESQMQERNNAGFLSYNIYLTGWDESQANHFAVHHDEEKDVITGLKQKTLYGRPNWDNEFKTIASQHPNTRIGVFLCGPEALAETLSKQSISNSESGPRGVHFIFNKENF
NADPH oxidase 4 (Homo sapiens), sequence (Q9NPH5 whole entry, looked up): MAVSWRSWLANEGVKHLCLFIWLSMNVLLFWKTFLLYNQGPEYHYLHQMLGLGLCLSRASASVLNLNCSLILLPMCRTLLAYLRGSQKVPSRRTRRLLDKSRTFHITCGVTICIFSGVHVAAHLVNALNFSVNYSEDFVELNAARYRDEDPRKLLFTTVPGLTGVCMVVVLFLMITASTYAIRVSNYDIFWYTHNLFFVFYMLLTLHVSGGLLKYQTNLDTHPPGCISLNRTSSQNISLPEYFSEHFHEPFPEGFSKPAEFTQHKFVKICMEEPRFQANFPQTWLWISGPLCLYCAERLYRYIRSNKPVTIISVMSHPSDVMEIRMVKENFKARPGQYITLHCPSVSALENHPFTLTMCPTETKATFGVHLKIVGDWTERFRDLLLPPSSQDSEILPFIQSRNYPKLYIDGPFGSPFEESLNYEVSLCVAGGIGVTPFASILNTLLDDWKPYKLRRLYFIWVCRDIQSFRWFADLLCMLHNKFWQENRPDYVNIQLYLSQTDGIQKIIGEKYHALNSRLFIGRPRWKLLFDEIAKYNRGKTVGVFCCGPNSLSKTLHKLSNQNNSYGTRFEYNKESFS

Compound | z-score [1] | composite z-score [2] | z-score [3] | z-score [4] | z-score [5] | z-score [6] | z-score [7] | z-score [8] | z-score [9] | z-score [10]
COc1ccc(C(=O)Nc2cccc(CN3C(=O)[C@@]4(O[C@@H](CCn5cc([C@H](O)c6ccccc6)nn5)[C@H]([Si](C)(C)c5ccc(OC)cc5)[C@H]4C)c4ccccc43)c2)cc1 | -0.677 (inactive) | 0.379 | 4.91 (inactive) | 0.715 (inactive) | 0.618 (inactive) | 1.04 (inactive) | 0.858 | -0.492 (inactive) | 0.663 (inactive) | 2.23
COC(=O)c1nc2oc1CC[C@@H](CO)NC(=O)N(C)Cc1cn(nn1)C[C@H](Cc1ccccc1)NC2=O | 2.75 (inactive) | -0.145 | 1.53 (inactive) | 0.394 (inactive) | 0.864 (inactive) | 0.0148 (inactive) | 0.225 | -0.454 (inactive) | 0.917 (inactive) | 0.398
C=CCC(OC(C)=O)[C@@H]1[C@@H](N(Cc2cc3ccccc3o2)C(=O)c2ccc(-c3ccccc3)cc2)c2cc(OCCCO)ccc2N1C(=O)Cc1ccc2ccccc2c1 (stereo not given in full) | -0.0233 (inactive) | -0.0984 | 0.574 (inactive) | -0.344 (inactive) | -0.145 (inactive) | 0.26 (inactive) | 0.233 | 0.972 (inactive) | -0.906 (inactive) | 1.53
Cc1ccccc1/C=C/C=O | 0.871 (inactive) | -0.147 | 0.51 (inactive) | 0.146 (inactive) | -0.0758 (inactive) | 0.231 (inactive) | -0.265 | -0.59 (inactive) | -0.0992 (inactive) | 0.45
COc1ccc([Si](C)(C)[C@@H]2[C@@H](CC(=O)N3Cc4ccccc4C[C@H]3CO)O[C@]3(C(=O)N(Cc4cccc(N5C(=O)COc6ccccc65)c4)c4ccccc43)[C@H]2C)cc1 | 2.59 (inactive) | -0.286 | 4.94 (inactive) | 1.18 (inactive) | -0.0434 (inactive) | 0.208 (inactive) | 4.59 | -0.387 (inactive) | 0.518 (inactive) | 0.827
CO[C@H]1O[C@H](CO)[C@@H](OC(=O)Nc2cccc(F)c2)[C@H](OC(=O)Nc2ccccc2-c2ccccc2)[C@@H]1OC(=O)Nc1ccccc1-c1ccccc1 | 0.538 (inactive) | 0.257 | 3.1 (inactive) | 2.23 (inactive) | 0.346 (inactive) | 1.68 (inactive) | 0.0437 | -2.45 (inactive) | -0.551 (inactive) | -0.608
C#C[C@H]1Oc2ccccc2S(=O)(=O)N2CCC[C@@H]12 | -0.789 (inactive) | -0.106 | 0.264 (inactive) | 0.276 (inactive) | 0.0691 (inactive) | 0.0594 (inactive) | 0.213 | 0.281 (inactive) | -1.29 (inactive) | -0.494
[N-]=[N+]=NCc1ccccc1[C@H]1OC(c2ccc(OCCCO)cc2)=N[C@@]1(Cc1ccccc1)C(=O)NCC(O)CO (stereo not given in full) | -0.112 (inactive) | 1.61 | 25.4 (active) | 12.1 (active) | 1.87 (inactive) | 1.67 (inactive) | -0.09 | 0.046 (inactive) | 0.497 (inactive) | -0.796
O=C1C2C=CC(C(O)c3cccc4ccccc34)N(n3cnnc3)C2C(=O)N1Cc1ccccc1 (stereo not given) | -1.53 (inactive) | 1.69 | -0.0851 (inactive) | 0.327 (inactive) | 0.282 (inactive) | 0.339 (inactive) | -0.711 | -0.154 (inactive) | 0.0285 (inactive) | -0.879
CN1C(=O)C2C=CC(C(O)C3=C[C@H]4C[C@@H](C3)C4(C)C)N(Nc3ccc([N+](=O)[O-])cc3[N+](=O)[O-])C2C1=O (stereo not given in full) | -0.794 (inactive) | 0.271 | 3.59 (inactive) | 1.27 (inactive) | 1.06 (inactive) | 1.05 (inactive) | -0.456 | 0.0656 (inactive) | -0.0391 (inactive) | -1.2
CC(c1ccccc1)C(O)C1C=CC2C(=O)N(c3ccccc3)C(=O)C2N1Nc1ccccc1F (stereo not given) | 0.207 (inactive) | 0.0146 | 0.784 (inactive) | -0.11 (inactive) | -0.597 (inactive) | -0.865 (inactive) | 0.0297 | -0.652 (inactive) | -0.714 (inactive) | 0.381
O=C1C2C=CC(C(O)c3ccc(Br)cc3)N(n3cnnc3)C2C(=O)N1Cc1ccccc1 (stereo not given) | -2.21 (inactive) | 0.152 | 0.922 (inactive) | 1.16 (inactive) | 0.107 (inactive) | 0.756 (inactive) | -0.738 | 0.101 (inactive) | 2.59 (inactive) | 0.964
O=C(CS)NCCCCCCNC(=O)[C@H]1C[C@H]2C(=O)N3CCC[C@H]3C(=O)N2[C@H]1c1ccc(O)cc1 | -0.827 (inactive) | 0.157 | 3.99 (inactive) | 0.776 (inactive) | -1.85 (inactive) | 0.179 (inactive) | -0.126 | 1.05 (inactive) | 0.241 (inactive) | 0.247
CCN(CC)c1ccc(N2CC=CC34O[C@@H]5C=CCOC(=O)[C@@H]5[C@H]3C(=O)N(CCCCCO)[C@@H]4C2=O)cc1 (stereo not given in full) | 0.825 (inactive) | 0.271 | 1.29 (inactive) | 0.172 (inactive) | 1.36 (inactive) | 0.113 (inactive) | -0.491 | 0.766 (inactive) | 0.449 (inactive) | 1.67
Cc1ccc(S[C@]2(C(=O)NCCN3CCOCC3)CC(=O)N(C3CCCCC3)[C@@H]2c2ccc(CO)cc2)cc1 | -0.288 (inactive) | 0.136 | 1.47 (inactive) | 0.502 (inactive) | 0.512 (inactive) | 0.377 (inactive) | -0.667 | 0.444 (inactive) | 1 (inactive) | 0.923
CC(C)OC(=O)C1=CCC(c2cccc(Cl)c2)O1 (stereo not given) | 0.504 (inactive) | -0.142 | 26 (active) | 6.53 (inactive) | 0.751 (inactive) | 0.296 (inactive) | 1.8 | -3.89 (inactive) | -2.1 (inactive) | -4.96
O=C1C2C=CC(C(O)c3ccc(-c4ccccc4)s3)N(Nc3ccccc3F)C2C(=O)N1c1ccccc1 (stereo not given) | -1.69 (inactive) | 0.282 | 4.17 (inactive) | 1.66 (inactive) | 0.8 (inactive) | 1.27 (inactive) | -0.501 | -0.49 (inactive) | -4.68 (inactive) | -3.41
COCCOC(=O)N1C(=O)[C@@]2(c3ccccc31)[C@H](C(=O)N1CCCCCCC1)[C@H]1C(=O)O[C@H](c3ccccc3)[C@H](c3ccccc3)N1[C@@H]2c1ccccc1OCCO | -0.946 (inactive) | 2.79 | 1.49 (inactive) | 0.529 (inactive) | 0.537 (inactive) | 0.49 (inactive) | -0.408 | 0.966 (inactive) | 0.739 (inactive) | 1.24
CCCCC(=C=CC[C@H](O)c1ccccc1OCCO)C[C@H](O)c1cc(Cl)cc(Cl)c1O | -0.0999 (inactive) | -0.0989 | 15.9 (active) | 2.79 (inactive) | -0.179 (inactive) | 1.46 (inactive) | 0.276 | -0.565 (inactive) | -1.5 (inactive) | -2.02
COC(=O)C(CC#Cc1ccc2c(c1)[C@]1(C(=O)N2)[C@H](C(=O)N2CCCCCCC2)[C@H]2C(=O)O[C@H](c3ccccc3)[C@H](c3ccccc3)N2[C@@H]1c1ccccc1OCCO)C(=O)OC | -0.984 (inactive) | 3.08 | 1.49 (inactive) | 0.918 (inactive) | 0.573 (inactive) | 0.417 (inactive) | -0.0756 | 0.445 (inactive) | 0.262 (inactive) | 1.22
COC(=O)[C@@]1(Cc2ccc(OC)cc2)[C@H]2c3cc(C(=O)N4CCCC4)n(CCN4CCOCC4)c3C[C@H]2CN1C(=O)c1ccccc1 | -0.861 (inactive) | 2.2 | 0.32 (inactive) | -0.288 (inactive) | 0.366 (inactive) | 0.225 (inactive) | -0.286 | 0.99 (inactive) | -0.245 (inactive) | -3.66
CC1CC/C=C\[C@H]2OC34C=CCN(Cn5nnc6ccccc65)C(=O)[C@H]3N(CCCO)C(=O)[C@@H]4C2C(=O)O1 (stereo not given in full) | 1.29 (inactive) | 0.0445 | 0.935 (inactive) | 0.563 (inactive) | -0.264 (inactive) | 0.554 (inactive) | 0.114 | 0.923 (inactive) | -1.82 (inactive) | 1.4
CCCCC(=O)N(Cc1ccccc1F)[C@@H]1CC(C(=O)NCCO)=C[C@H](Oc2c(I)cc(CO)cc2OC)[C@H]1O | 0.381 (inactive) | 0.298 | 5.42 (inactive) | 3.13 (inactive) | 2.17 (inactive) | 1.48 (inactive) | 0.245 | 1.27 (inactive) | 0.438 (inactive) | -3.95
O=C1OCC=C[C@H]2OC34C=CCN(Cc5ccccc5)C(=O)[C@H]3N(CCCO)C(=O)[C@@H]4[C@@H]12 (stereo not given in full) | 2.57 (inactive) | 1.27 | 0.599 (inactive) | -1 (inactive) | 1.01 (inactive) | -1.05 (inactive) | 0.833 | -0.548 (inactive) | -1.29 (inactive) | -1.17
CCCC[C@@H]1C[C@H]1[C@@H](NC(=O)c1ccccc1)c1ccc(-c2ccccc2)cc1 | -1.66 (inactive) | 0.212 | 11.5 (active) | 1.95 (inactive) | 1.57 (inactive) | 1.16 (inactive) | 0.319 | -1.68 (inactive) | -2.79 (inactive) | 0.666
CN1C(=O)C2C=CC(C(O)C(C)(C)C)N(Nc3ccccc3)C2C1=O (stereo not given) | -1.06 (inactive) | -0.0838 | 0.931 (inactive) | 1.05 (inactive) | 0.156 (inactive) | 1.12 (inactive) | -1.04 | -1.09 (inactive) | -3.48 (inactive) | -1.54

Reference: PubChem BioAssay
